TMEM16A act = TMEM16A chloride channel activators or potentiators, primary screen, cell-based, HTS; Anoctamin-1 (Mus musculus), Q8BHY3; HEK293 TMEM16A/YFP-H148Q/I152L, iodide quench fluorescence; hits give low values; B-score at 10 µM; 0.3% of 340,000 active;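 active means fluorescence-ratio B-score plate-corrected deviation score at least 3 library SD below zero, with starting fluorescence score within 5 deviations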;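 further: channel opened by trigger with iodide after compound preincubation; score built on the fluorescence ratio of max minus min over baseline; more negative score means more quench and so TMEM16A activation or potentiation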
CHT block = inhibitors of human choline transporter CHT. CHT-expressing cells, membrane potential dye, choline response; hits give low values. B-score at 10 µM. 0.86% of 310,000 active. AID 488975, 2010;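 active means B-score over 3 SD under the library average, and starting fluorescence ratio not unusually high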;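 further: choline stimulus applied at its EC90 after an EC20 pre-addition; B-score computed on integrated fluorescence ratio after choline addition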
Target sequence (Q9GZV3 whole entry, looked up): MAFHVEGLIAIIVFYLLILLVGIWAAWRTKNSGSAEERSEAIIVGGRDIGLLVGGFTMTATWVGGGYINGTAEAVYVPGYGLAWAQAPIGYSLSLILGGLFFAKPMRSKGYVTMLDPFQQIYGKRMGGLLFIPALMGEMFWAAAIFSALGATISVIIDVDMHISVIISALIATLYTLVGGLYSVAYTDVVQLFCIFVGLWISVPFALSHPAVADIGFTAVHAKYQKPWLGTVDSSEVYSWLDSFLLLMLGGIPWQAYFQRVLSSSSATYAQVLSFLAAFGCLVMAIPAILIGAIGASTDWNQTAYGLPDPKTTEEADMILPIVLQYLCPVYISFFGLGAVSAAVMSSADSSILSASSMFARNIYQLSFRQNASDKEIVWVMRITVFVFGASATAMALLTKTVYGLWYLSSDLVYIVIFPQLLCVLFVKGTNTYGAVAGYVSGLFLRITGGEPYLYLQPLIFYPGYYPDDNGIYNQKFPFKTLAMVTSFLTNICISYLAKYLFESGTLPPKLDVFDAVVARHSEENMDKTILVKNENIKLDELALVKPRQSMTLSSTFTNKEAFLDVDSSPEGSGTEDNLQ
TMEM16A inh = TMEM16A chloride channel inhibitors, primary screen, cell-based, HTS; 1.2% of 310,000 active; HEK293 TMEM16A/YFP iodide influx fluorescence, ionomycin; normalized B-score (activity score, 25-100; higher = stronger inhibition) at 10 µM; Anoctamin-1 (Mus musculus), Q8BHY3; AID 588511, 2011;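 active means ratio plate-corrected score three or more library SD toward inhibition, starting fluorescence score within five deviations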;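 further: score derived from kinetic fluorescence span divided by baseline fluorescence per well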
PKA-R2B act = activators of PKA-R2B holoenzyme, primary screen, biochemical, fluorescence polarization, Cy5-IP20, human; cAMP-dependent protein kinase catalytic subunit beta (Homo sapiens) + cAMP-dependent …; PKA-R2B holoenzyme dissociation; R2B truncated from residue 108, S112A mutant; 0% DMSO only, 100% 113 µM cGMP; activation, % at 11.4 µM; 0.079% of 340,000 active; AID 504700, 2011;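 active means activation above a cutoff set at the mean over all compounds plus 3 SD, cut at about 18% in these data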;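 further: higher means more holoenzyme dissociation and a rise in polarization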
CHT PAM = CHT positive allosteric modulators, primary screen, cell-based, membrane potential dye, choline EC20 | CHT-expressing cells; hits give high values; LV-AA mutant CHT in HEK293 cells | 0.49% of 310,000 active | High affinity choline transporter 1 (Homo sapiens), Q9GZV3 | B-score at 10 µM;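 active means initial fluorescence not abnormally high and integrated response B-score, plate-corrected, over 3 SD above library mean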
PKA-R1A act = activators of PKA-R1A holoenzyme, primary screen, biochemical, fluorescence polarization, Cy5-IP20, bovine R1A, mouse PKAc; cAMP-dependent protein kinase type I-alpha regulatory subunit (Bos taurus) + …; PKA-R1A dissociation; scaled: DMSO 0%, 113 µM cGMP 100%; activation, % at 11.4 µM; 0.083% of 340,000 active;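 active means percent activation above the mean of all tested compounds plus 3 SD, cut at about 19% in these data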;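 further: higher means more PKAc released from R1A so a rise in polarization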
TMEM16A reconf = TMEM16A chloride channel inhibitors, confirmation, cell-based, re-confirmation; shares compounds with TMEM16A inh; inhibition, % at 10 µM; HEK293 TMEM16A/YFP-H148Q, iodide quench fluorescence; ionomycin added to raise cell calcium; 39% of 2,300 active;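 active means mean duplicate percent inhibition, scaled so buffer wells are 0 and the reference blocker 100, over three buffer SD above buffer mean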
TMEM16A Ca cntr = calcium mobilization in TMEM16A/YFP HEK293 cells, confirmation, counter-screen for TMEM16A inhibitor project. Fluo4 calcium mobilization. AID 652231, 2013. shares compounds with TMEM16A inh. 2% of 2,300 active. calcium response (% of ionomycin), % at 10 µM;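 active means duplicate-averaged calcium signal over 20% of the ionomycin maximum, relative to buffer baseline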;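 further: each well's signal is peak minus trough fluorescence divided by its pre-addition baseline; 0% = buffer wells and 100% = ionomycin wells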
YFP-HEK293 quench = iodide YFP quench changes in parental YFP-HEK293, counter-screen for TMEM16A inhibitor project, cell-based; shares compounds with TMEM16A inh; ionomycin; YFP ratio F(max-min)/F0 at 10 µM; 2,300 tested, under 10 active; AID 652233, 2013;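 active means yellow fluorescent protein signal ratio exceeding the buffer control mean by over 5 SD of those controls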;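 further: ratio is mean of duplicate wells from kinetic YFP trace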
ClC-1 rat inh = ClC-1 chloride channel inhibition, selectivity assay for TMEM16A inhibitor project, cell-based, voltage-dependent ClC-1; shares compounds with TMEM16A inh; CHO ClC-1-YFP, iodide influx fluorescence quench; iodide control reads 0, buffer control 100; ratio percent, % at 10 µM; 2,300 tested, under 10 active; AID 652236, 2013;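 active means duplicate-mean ratio percent above the mean of iodide-only control wells, which defines zero, plus 5 of their SD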;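 further: higher percent means stronger block of ClC-1 iodide influx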
The depositor's hits bear a star; i = inactive; / = no result given. Sampled rows, rich in hits. Any-hit rate of the full collection: about 2.5%.

SMILES	TMEM16A act	CHT block	TMEM16A inh	PKA-R2B act	CHT PAM	PKA-R1A act	TMEM16A reconf	TMEM16A Ca cntr	YFP-HEK293 quench	ClC-1 rat inh
COc1cc(/C=C2\C(=N)N3N=C(S(C)(=O)=O)SC3=NC2=O)ccc1OCCOc1ccc(C)cc1	i	i	25*	-4	i	2	i	i	-1	-4
COc1ccc(C(=O)NC2CCCc3ccccc32)cc1Br (configuration not stated)	i	i	i	-10	i	-13	/	/	/	/
O=C(c1ccc(O)c(Cl)c1)N1CCN(S(=O)(=O)c2ccccc2)CC1	i	i	i	-11	i	9	/	/	/	/
CNC(=O)C(C)NS(=O)(=O)c1ccc(F)cc1 (configuration not stated)	i	i	i	-3	i	-8	/	/	/	/
O=C(Cc1ccccc1)Nc1cc(C(=O)c2ccccc2)ccc1N1CCOCC1	i	i	100*	-11	i	-7	i	i	-1.3	-8
CCC1(C)Cc2c(sc3nc(NC)n(C)c(=O)c23)CO1 (configuration not stated)	i	i	25*	-7	i	2	i	i	-0.9	-10
O=C(Nc1nc(-c2cc(Cl)sc2Cl)cs1)c1ccc(Br)s1	i	i	25*	-4	i	-3	i	i	-1	-11
COc1cc(NC(=O)c2ccc(N3CC4CC(C3)c3cccc(=O)n3C4)c(NC(=O)c3ccncc3)c2)cc(OC)c1OC (configuration not stated)	i	i	i	3	i	-10	/	/	/	/
CCN(CCNCC(O)COc1ccccc1C(C)C)c1cccc(C)c1 (configuration not stated)	i	i	i	-13	i	-8	34%*	i	-1	-16
CCOC(=O)C1CCCN(C(=O)c2ccc(S(=O)(=O)Nc3ccccc3OC)cc2)C1 (configuration not stated)	i	/	/	-1	/	-6	/	/	/	/
CCN(CC)c1c(-c2ccccc2)c2cc(C)ccc2[nH]c1=O	i	i	25*	-5	i	-5	i	i	-1.1	-9
CC(C)OCCCNc1ncnc2c1[nH]c1ccccc12	i	i	100*	0	i	-1	38%*	i	-1.1	-22
CCn1c(=O)c(C(=O)NNS(=O)(=O)c2ccc(NC(=O)OC)cc2)c(O)c2ccccc21	i	i	i	0	i	3	/	/	/	/
CC1c2cc3c(cc2CCN1C(=O)c1ccc(Cl)cc1)OCCCO3 (configuration not stated)	i	i	25*	-2	i	-8	i	i	-1	-9
CCCCCCC(C)OC(=O)c1ccccc1C(=O)O (configuration not stated)	i	i	i	-9	i	-15	/	/	/	/
CC(OC(=O)C1CC1)C(=O)Nc1ccc([N+](=O)[O-])cc1Cl (configuration not stated)	i	i	i	-11	i	-6	/	/	/	/
Cc1cc(OCC(=O)Nc2ccncc2)ccc1Br	i	i	100*	-6	i	-14	i	i	-1.1	-12
COc1ccc(-c2cn(Cc3ccc(C(=O)c4ccccc4)cc3)nn2)cc1	/	i	25*	/	i	/	27%*	i	-0.86	-16
Cc1ccccc1NC(=O)CCCNC(=O)c1ccc(Cl)cc1	i	i	i	-3	i	-5	/	/	/	/
CN(C)c1ccccc1C(=O)N1CCCC(C(=O)c2ccc3ccccc3c2)C1 (configuration not stated)	i	i	100*	-1	i	2	i	i	-1.2	-8
CC1(C)NC(=O)N(CN2C(=O)NC(C)(C)C2=O)C1=O	i	i	i	-8	i	4	i	i	-1.1	2
CC(Cc1cccs1)NC(=S)Nc1ccc(Cl)cc1 (configuration not stated)	i	i	25*	-1	i	-5	38%*	i	-1.2	-15
CCOC(=O)C1(CCc2ccccc2)CCN(C(=O)[C@@H]2C[C@@H](C)NC(=S)N2)CC1	i	i	i	-7	i	-8	/	/	/	/
O=C(CCN1C(=O)COc2ccccc21)N1CCCCC1	i	i	i	-4	i	-11	i	i	-0.96	-6
Cc1oncc1-c1csc(-c2ccccc2Cl)n1	i	i	i	-2	i	-12	/	/	/	/
SMILES	TMEM16A act	CHT block	TMEM16A inh	PKA-R2B act	CHT PAM	PKA-R1A act	TMEM16A reconf	TMEM16A Ca cntr	YFP-HEK293 quench	ClC-1 rat inh
CCN(C(=O)Cc1c(C(=O)O)[nH]c2ccccc12)c1cc(OC)ccc1OC	i	i	100*	-2	i	-7	i	i	-1.1	-4
c1ccc(CCNc2ncnc3ccccc23)cc1	i	i	25*	-6	i	0	i	i	-1	-26
CCCOc1ccc(-c2nc(SCc3ccccc3)[nH]c(=O)c2C#N)cc1OC	i	i	100*	6	i	3	30%*	i	-1.1	-4
CC1CCCN(c2ccc3nc4ccccc4c(=O)n3n2)C1 (configuration not stated)	i	i	i	1	i	-4	/	/	/	/
CCCc1ncc(C(O)c2ccccc2OC)n1C (configuration not stated)	i	i	i	/	i	/	/	/	/	/
COc1cc2cc(C(=O)N(C)C3CCS(=O)(=O)C3)[nH]c2cc1OC (configuration not stated)	i	i	i	-3	i	2	/	/	/	/
CCCCCCn1c(=O)[nH]c2nc3cc(N)ccc3nc2c1=O	/	i	i	/	i	/	/	/	/	/

Bioassay records deposited in PubChem by several laboratories.
